From article PMC4336329 (PLoS ONE, 2015)
In all, about 310,000 compounds went through this assay and about 14,000 (4.5%) showed an effect of 50% or more. Effects have a minus sign here. What follows is part of a selection rich in strong results, with near analogues and random picks from the rest.

target: human ether-à-go-go-related gene (hERG) potassium channel (human, UniProt Q12809); test: primary screen, population patch clamp on CHO cells stably expressing hERG; higher = less effect of the substance
Sequence (Q12809 whole entry, looked up): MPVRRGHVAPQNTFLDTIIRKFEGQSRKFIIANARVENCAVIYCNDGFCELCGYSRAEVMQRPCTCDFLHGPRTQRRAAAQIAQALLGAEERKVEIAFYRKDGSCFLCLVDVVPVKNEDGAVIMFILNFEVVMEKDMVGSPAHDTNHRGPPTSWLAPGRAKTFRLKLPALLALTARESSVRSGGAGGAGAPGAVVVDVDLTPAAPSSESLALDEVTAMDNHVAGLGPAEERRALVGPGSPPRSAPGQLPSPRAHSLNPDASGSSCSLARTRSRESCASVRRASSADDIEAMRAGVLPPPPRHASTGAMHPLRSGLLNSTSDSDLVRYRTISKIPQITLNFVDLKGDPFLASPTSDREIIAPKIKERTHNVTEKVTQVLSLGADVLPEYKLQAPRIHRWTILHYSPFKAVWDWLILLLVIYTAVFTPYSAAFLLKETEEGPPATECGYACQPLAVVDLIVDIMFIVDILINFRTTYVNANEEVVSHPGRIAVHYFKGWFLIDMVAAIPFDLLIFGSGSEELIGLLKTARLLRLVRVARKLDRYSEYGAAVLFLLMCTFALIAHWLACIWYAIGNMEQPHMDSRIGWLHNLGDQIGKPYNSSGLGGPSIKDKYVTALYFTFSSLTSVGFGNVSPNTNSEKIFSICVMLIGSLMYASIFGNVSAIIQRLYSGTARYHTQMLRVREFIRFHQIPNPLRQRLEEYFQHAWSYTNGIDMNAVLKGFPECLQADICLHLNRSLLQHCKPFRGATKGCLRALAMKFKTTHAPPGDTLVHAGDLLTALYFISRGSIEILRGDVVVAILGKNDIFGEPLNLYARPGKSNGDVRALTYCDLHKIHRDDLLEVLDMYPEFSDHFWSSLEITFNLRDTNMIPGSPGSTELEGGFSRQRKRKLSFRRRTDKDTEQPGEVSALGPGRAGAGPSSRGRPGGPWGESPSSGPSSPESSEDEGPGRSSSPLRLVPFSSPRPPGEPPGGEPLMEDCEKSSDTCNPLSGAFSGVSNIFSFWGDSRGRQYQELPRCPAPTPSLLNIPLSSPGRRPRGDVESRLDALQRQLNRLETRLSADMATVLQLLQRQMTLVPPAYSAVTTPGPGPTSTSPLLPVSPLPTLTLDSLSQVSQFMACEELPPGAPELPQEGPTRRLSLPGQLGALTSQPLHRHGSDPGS
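Further: peak tail current of the secondary pulse compared with the same well before compound.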

| SMILES | hERG current change (%, negative = inhibition) at 10uM [%] |
| --- | --- |
| Cc1ccc(SCC(=O)NC(C)(C)C)cc1 | -8.22 |
| CC1CCC(NC(=O)c2ccc3snnc3c2)CC1 (stereo not drawn) | 21.3 |
| COc1ccc(-c2nn(C)c(=O)c3ccccc23)cc1NC(=O)Cn1nc(C)c2ccccc2c1=O | -57.5 |
| Cc1cc(C)nc(SC(C)CNS(=O)(=O)c2ccccc2)n1 (stereo not drawn) | 0.485 |
| CN1CCN(CCOCCOc2c(Cl)cc(Cl)cc2Cl)CC1.O=C(O)C(=O)O | -26.9 |
| O=C(NCCNC(=O)c1cccnc1)c1ccc(Br)cc1 | 14.6 |
| COC(=O)c1ccc(CNC(=O)/C=C/c2cc([N+](=O)[O-])ccc2OC(F)F)cc1 | 6.89 |
| CCOC(=O)CC1COCCN1C(=O)c1cc(COc2ccc(F)c(F)c2)on1 (stereo not drawn) | -61.5 |
| O=C(NCCc1ccccc1)/C(=C\c1ccccc1)NC(=O)c1ccco1 | -21.4 |
| COc1ccc(N2CCN(CCCNC(=O)CC3Oc4ccc(C)cc4NC3=O)CC2)cc1 (stereo not drawn) | -55.5 |
| Cc1c(C)n(C)c2ccc(C(=O)NCCCN3CCOCC3)cc12 | 10.8 |
| CC(/C=N/NC(=O)c1nn(C)c(C)c1Br)=C\c1ccccc1 | -53.8 |
| COc1cccc(CNC(=O)CCC2CCCN(C(=O)c3ccc(F)c(Cl)c3)C2)c1 (stereo not drawn) | -16.6 |
| CCOC(=O)c1c(-c2cccs2)csc1NC(C)=O | -1.29 |
| CC1CC(OC(=O)c2ccccc2)(c2ccccc2)C(C)CN1C (stereo not drawn) | -8.66 |
| CCCCN1C(=O)c2ccc(C(=O)Nc3ccccc3N3CCOCC3)cc2C1=O | 7.18 |
| Cc1ccc(NC(=O)CSCC(=O)N2CCN(Cc3ccc4c(c3)OCO4)CC2)cc1 | -25.9 |
| CCS(=O)(=O)N1CCN(C2Cc3ccccc3C2)CC1.O=C(O)C(=O)O | 3.3 |
| COc1ccc(Cl)cc1Nc1nc(C)cc(C)c1C(N)=O | 14.3 |
| COc1ccc(CCN2C(=O)C3C4CC(C5C(C(N)=O)=NOC45)C3C2=O)cc1OC (stereo not drawn) | -2.12 |
| COc1cc2c(cc1OC)CN(c1ccc([N+](=O)[O-])cc1C#N)CC2 | -50 |

| SMILES | hERG current change (%, negative = inhibition) at 10uM [%] |
| --- | --- |
| O=C(COC(=O)CCc1c[nH]c2ccccc12)Nc1ccccc1C(F)(F)F | -5.09 |
| CCOC(=O)c1c(NC(=O)COC(=O)c2ccccn2)sc(C(=O)N(C)C)c1C | 4.44 |
| CCOc1ccc(-c2nnc(-c3ccccc3)n2-c2ccccc2)cc1 | -18.8 |
| C/C=C\C=C\C(=O)Nc1cccc(C2=NOC3(C2)C[C@@H](C(N)=O)N(C(=O)C(c2ccccc2)c2ccccc2)C3)c1 (stereo partly drawn) | 0.545 |
| O=C(CCCCCl)Nc1c2c(nc3ccccc13)CCC2 | -23.6 |
| COc1ccc(C(=O)NC2CC2)cc1OC1CCN(Cc2cc(C)c(C)cc2C)CC1 | -83.1 |
| CCN(CC)c1ccc(CNc2nc3ccccc3n2CCN2CCCCC2)cc1 | -74.5 |
| CCCN(C(=O)CCOc1ccc(C(C)(C)C)cc1)c1c(N)n(Cc2ccccc2)c(=O)[nH]c1=O | 29.7 |
| COc1cccc(CNC(=O)CCC2CCCN(C(=O)c3cc4ccccc4o3)C2)c1 (stereo not drawn) | -47.7 |
| O=C1CN(c2ccc(Cl)cc2)C2(CCCCC2)S1 | 4.49 |
| CCOC(=O)CN1C(=O)S/C(=C/c2ccc(N3CCCCC3)o2)C1=O | 13.1 |
| CCOc1ccc(C2=Nn3c(nnc3-c3ccc(OC)cc3)SC2)cc1 | -16 |
| O=P(O)(c1ccccc1)c1ccccc1O | -7.16 |
| COc1cccc(-c2nc(N3CCN(C)CC3)c3ccccc3n2)c1O | -30.8 |
| O=C(O)CCCC(=O)N1CCN(c2cccc(Cl)c2)CC1 | 2.98 |
| Cn1ncc(Cl)c1C(=O)NCC1CCCO1 (stereo not drawn) | 9.21 |
| CC(=O)OC[C@H]1O[C@@H](n2ccc(=O)[nH]c2=S)C(OC(C)=O)C1OC(C)=O (stereo partly drawn) | -4.01 |
| CC1CCN(C2(O)C(=O)Nc3ccc(Cl)cc32)CC1 (stereo not drawn) | 4.26 |
| COC(=O)c1[nH]c2ccccc2c1NC(=O)C(C)N1CCOCC1 (stereo not drawn) | 9.7 |
| Cc1nc(N2CCN(c3ccccn3)CC2)c2c(C)c(C(=O)Nc3ccc(Br)cc3C)sc2n1 | 11.6 |
| CSc1nc(-c2ccc(Cl)cc2)c(C#N)c(=O)[nH]1 | 13.1 |

| SMILES | hERG current change (%, negative = inhibition) at 10uM [%] |
| --- | --- |
| CCOC(=O)c1sc(NC(=O)c2ccc(S(=O)(=O)N3CCOCC3)cc2)nc1-c1ccccc1 | -27.6 |
| COc1ccc2c(CC(=O)OCC(=O)Nc3ccc(C)cc3)coc2c1 | -1.56 |
| CN(c1ccc(F)cc1)S(=O)(=O)c1ccc2[nH]cc(C(=O)O)c(=O)c2c1 | 13.8 |
| S=C(Nc1ccccc1Cl)NC1CC2CCCC(C1)N2C1CC1 (stereo not drawn) | -23.8 |
| Cc1ccc(S(=O)(=O)NCCCCCC(=O)Nc2cccc(C)c2)cc1 | -39.2 |
| O=C(Nc1ccc2nn(-c3ccccc3)nc2c1)c1ccc(Br)o1 | 7.88 |
| CCOC(=O)c1ccccc1NC1c2ccccc2C(=O)N1C1CCN(C(=O)OCC)CC1 (stereo not drawn) | -56.4 |
| O=C(NCCCN1CCOCC1)c1cc2c([nH]c3ccccc32)c(-c2cccc(Br)c2)n1 | -40.8 |
| O=C(CCSc1ccc(Cl)cc1)N1CCCCCC1 | -4.88 |
| CCNC(=O)c1ccc(N(C)S(=O)(=O)c2cccs2)cc1 | 26.5 |
| CCCCc1ccc(NC(=S)N2CCN(C(=O)c3ccco3)CC2)cc1 | -75.3 |
| CN1CCN(CCCN(Cc2ccco2)C(=S)Nc2ccc(Cl)cc2)CC1 | -69.6 |
| O=C(CSc1nncn1-c1cccnc1)Nc1cccc(C(F)(F)F)c1 | -57.7 |
| CCOC(=O)c1cnc2c(C)cc(C)cc2c1NCCCN1CCOCC1 | -59.7 |
| COc1ccc(-c2coc3c(CN4CCCCC4)c(O)c(CN4CCCCC4)c(O)c3c2=O)cc1 | -79.2 |
| O=C(NCC1CCCO1)c1cc(-c2ccc(F)cc2)no1 (stereo not drawn) | 0.634 |
| CCCOP(=O)(c1ccc(N(C)C)cc1)C(O)c1ccc(N(C)C)cc1 (stereo not drawn) | 12.8 |
| COc1ccc(CCn2c(-c3ccco3)nc3nc4ccccc4nc32)cc1 | -3.77 |
| COc1ccc(C(C)=O)c2c1OCCO2 | -3.35 |
| COCCNC(=O)C(OC(=O)C1=Cc2ccccc2OC1)C(C)C (stereo not drawn) | 10.3 |
| CN(C(=O)/C=C/c1ccccc1)C1CCS(=O)(=O)C1 (stereo not drawn) | -0.518 |

| SMILES | hERG current change (%, negative = inhibition) at 10uM [%] |
| --- | --- |
| CCCNC(=O)c1cc2cc([N+](=O)[O-])ccc2s1 | -9.82 |
| CN(C(=O)c1ccc(S(=O)(=O)N2CCCC2)cc1)C1CCS(=O)(=O)C1 (stereo not drawn) | 4.75 |
| N#C/C(N)=C(/C#N)N=Cc1cccc(Cl)c1 | 4.99 |
| Cc1ccc(S(=O)(=O)N2CCN(c3ccc(C(=O)N4CCOCC4)cc3[N+](=O)[O-])CC2)cc1 | -59 |
| CCN1CCN(CCC(=O)Nc2ccc(F)c(F)c2)CC1 | -17.1 |
| CCOc1ccc(Cl)cc1CNCCCSc1ncccn1 | -37.3 |
| Cc1nnc(SCC(=O)N(Cc2ccccc2)C(C)C)n1-c1ccccc1 | -5.28 |
| O=C(Nc1ccccc1)OC1C2CCC1C(N1CCCCC1)CC2 (stereo not drawn) | -37.5 |
| O=C(CCN1CCN(S(=O)(=O)c2ccc(Br)cc2)CC1)Nc1ccccc1F | -31.2 |
| COCCNC(=S)N1CCN(c2ccc(Cl)cc2)CC1 | -12.9 |
| Cc1ccc(CS(=O)Cc2ccc(C(=O)NC3CCC(C)CC3)o2)cc1 (stereo not drawn) | -51 |
| CCOc1ccc(Nc2oc(-c3ccc(Cl)cc3)nc2C#N)cc1 | 9.08 |
| CNc1nc(SC(C)C(=O)Nc2ccc(Cl)c(Cl)c2)nc(N2CCOCC2)n1 (stereo not drawn) | 19.6 |
| CC(CCc1ccccc1)NC(=O)CNC(=O)N1CC(=O)Nc2ccccc21 (stereo not drawn) | -2.77 |
| COCCN(CC1CCCN(C2Cc3ccccc3C2)C1)C(=O)CCC(F)(F)F (stereo not drawn) | -55.4 |
| Nc1c(Cl)cc(-c2csc(N3CCCC3c3nc4cc(Cl)c(Cl)cc4n3CCCO)n2)cc1Cl (stereo not drawn) | -2.8 |
| COc1cc(CN2CCN(C3CCC3)CC2CCO)cc(OC)c1 (stereo not drawn) | 8.54 |
| CSc1ccc(/C=N/n2c(C3CCCCC3)n[nH]c2=S)cc1 | 21.9 |
| COc1ccccc1CNC(=S)Nc1ccc2nc(N3CCN(C)CC3)cc(C)c2c1 | -1.77 |
| Cc1ccc(CNC(=O)c2ccc(N3CCC4(CC3)CC(c3ccccc3)=NO4)c(NC(=O)c3ccco3)c2)cc1 | 6.09 |
| COc1ccc(N2CCN(C(=O)C(OC(C)=O)c3ccccc3)CC2)cc1 (stereo not drawn) | -0.89 |
